Many of the other results were omitted from the sample, so hits are more common in it than they were.
Sfp PPTase inh: inhibitors of Bacillus subtilis Sfp phosphopantetheinyl transferase; Q9F4F7; Biochemical Sfp PPTase activity, qHTS; Potency, µM, without a hit: largest response in the series, negative = inhibition, actives largely listed as inhibitors; 310,000 compounds, 3.5% hits;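 also: the enzyme is Sfp with the accession as filed and its product quenches rhodamine fluorescence; 0% = enzyme reaction without inhibitor and -100% = no enzyme wells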
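After 15 min at room temperature with compound, 15 nM Sfp received 5 uM rhodamine-CoA plus 12.5 uM BHQ-2-ybbR (50 mM Hepes pH 7.6, 10 mM MgCl2). Rate came from the fluorescence difference over 30 min, ex 525/em 598 nm.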
VDR inh: inhibitors of human vitamin D receptor. VDR-SRC2-3 peptide fluorescence polarization, 2 h. P11473. Potency, µM, for inactives: max response, negative = inhibition, most hits filed as inhibitors. AID 504847. 400,000 compounds, 0.93% hits; also: % is scaled to controls: 0 for no effect and ±100 for the full control effect
Target sequence (P11473 whole entry, looked up): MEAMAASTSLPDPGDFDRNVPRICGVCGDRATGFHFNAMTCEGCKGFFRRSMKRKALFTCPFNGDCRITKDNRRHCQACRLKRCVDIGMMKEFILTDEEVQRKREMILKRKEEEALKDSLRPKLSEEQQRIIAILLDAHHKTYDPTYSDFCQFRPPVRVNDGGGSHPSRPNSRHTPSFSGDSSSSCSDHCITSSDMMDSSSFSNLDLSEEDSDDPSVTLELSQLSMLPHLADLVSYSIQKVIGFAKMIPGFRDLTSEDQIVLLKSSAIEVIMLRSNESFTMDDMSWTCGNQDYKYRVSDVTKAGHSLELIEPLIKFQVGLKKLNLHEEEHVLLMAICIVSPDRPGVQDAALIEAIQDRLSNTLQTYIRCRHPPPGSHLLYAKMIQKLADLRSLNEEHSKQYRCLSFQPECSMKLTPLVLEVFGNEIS
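Signal is fluorescence polarization, reporting how far test compounds block the interaction of VDR with the SRC2-3 coregulator peptide after a 2 h room-temperature incubation.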
Glioma ERSR ind: inducers of ER stress response in human glioma cells. U87-MG GRP78 promoter luciferase reporter, 16 h. 420,000 compounds, 0.02% hits. Potency, µM, for the others: top-dose activation, hits mostly activators. AID 602332; also: series mostly up to about 76 µM; % of control where 0% means no effect; nearly all actives have a fitted effect of over 35% in size
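Stably transfected U87-MG glioma cells carrying a GRP78-based luciferase sensor; 16 h compound incubation. Luminescence end-point read 10 min after Bright-Glo addition at room temperature.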
12-LOX inh: blocks human arachidonate 12S-lipoxygenase; Potency, µM (highest dose often 108 µM), for the others: top-dose activity change, negative = inhibition, usual class: inhibitors; P18054; 580,000 compounds, 1.1% hits; AID 1671190; purified 12hLO, xylenol orange hydroperoxide absorbance; also: % is scaled to controls: 0 for no effect and ±100 for the full control effect
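Purified human 12hLO (150 nM final) in 25 mM Hepes, 0.01% Triton X-100, pH 7.0 was preincubated 15 min at room temperature with compound. Then 40 uM arachidonic acid was added, 30 min. Hydroperoxide was read by Fe-XO absorbance ratio 573/405 nm.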
G9a inh: blocks human histone lysine methyltransferase G9a. Q96KQ7. G9a H3K9 monomethylation, AlphaScreen, 2 h. Potency, µM (titrated, usually from 102 µM), for inactives: at the top dose activity, negative = inhibition, actives largely listed as inhibitors. 350,000 compounds, 8.8% hits; also: % is scaled to controls: 0 for no effect and ±100 for the full control effect; nearly all actives have a fitted effect of over 75% in size
Target sequence (Q96KQ7 913-1193 limits assumed): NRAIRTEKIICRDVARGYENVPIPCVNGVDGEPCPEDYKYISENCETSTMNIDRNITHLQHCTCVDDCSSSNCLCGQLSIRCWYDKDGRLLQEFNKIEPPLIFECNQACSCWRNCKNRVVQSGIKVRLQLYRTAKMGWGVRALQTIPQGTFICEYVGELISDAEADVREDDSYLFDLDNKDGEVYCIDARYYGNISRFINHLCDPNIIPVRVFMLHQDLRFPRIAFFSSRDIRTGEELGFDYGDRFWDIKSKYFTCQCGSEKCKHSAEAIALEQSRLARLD
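Using a bead-based AlphaScreen, monomethylated H3K9 product from 2 h room-temperature reactions (G9a 20 nM, peptide 500 nM, SAM 20 uM) was detected with 0.5 ug/mL rabbit anti-H3K9me1 antibody.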
* = called active by the depositor; u = inconclusive; x = not tested or not shown; ! = not confirmed by another sample; [ ] = another dose, or the depositor's remark. Calls follow the shape of the dose curve; as a rule, active = well fitted curve in the direction sought with a large enough effect; inconclusive = small, poorly fitted or top-dose-only effect, or another doubt; inactive = no such curve, though single readings can be large; an effect the other way counts as inactive or inconclusive. Potency is read from the fitted curve at half-maximal effect.

SMILES	Sfp PPTase inh	VDR inh	Glioma ERSR ind	12-LOX inh	G9a inh
CC(=O)N1CCc2c(sc(NC(=O)CS(=O)(=O)c3ccc(F)cc3)c2C(N)=O)C1	x	u	-0.7%	-14.0%	50.1µM*
COc1ccc(NC(=O)CSc2nc(N3CCOCC3)c3c(c2C#N)CCCC3)c(OC)c1	x	x	x	4.3%	x
CSc1ccc(CN2CCN(S(=O)(=O)Cc3ccccc3)CC2)cc1	2.6%	-11.3%	-5.9%	-18.1%	89.1µM*
O=C(N/N=C\c1ccc([N+](=O)[O-])s1)C1COc2ccccc2O1 (stereo unspecified)	-6.7%	1.0%	-1.9%	-24.2%	13.3%
CC(=O)N(C)C1=C(N2CCOCC2)C(=O)c2ccccc2C1=O	5.1%	9.8%	-15.9%	x	u
CCOc1ccc(NC(=O)/C=C/Sc2ccccc2)cc1	x	x	x	14.5%	x
COc1ccccc1NC(CC(=O)c1ccccc1)C(=O)OCC(=O)c1ccc(C)cc1 (stereo unspecified)	-0.2%	2.7%	8.5%	-7.9%	u
CCCn1c(N)c(N(CCOC)C(=O)c2ccc(C#N)cc2)c(=O)[nH]c1=O	8.7%	5.1%	-3.8%	-11.3%	70.8µM*
CCCc1cc(=O)[nH]c(Nc2nc(C)c3cc(C)c(C)cc3n2)n1	x	x	x	3.6%	x
CCCCN(CC(=O)NC(=O)NCc1ccccc1)c1ccccc1	x	x	x	-13.1%	x
Cc1ccc(-n2c(C)n[nH]c2=S)cc1	-1.7%	17.7%	-2.5%	0.3%	22.4µM*
O=C(COc1ccccc1F)Nc1nc(-c2ccc(S(=O)(=O)N3CCOCC3)cc2)cs1	x	x	x	3.0%	x
CCN(CC)c1ccc(NC(=S)NC(=O)c2cccs2)cc1	u	u	-0.5%	17.8µM*	x
Cc1ccc(-n2nnnc2SCc2nc3sc(C)c(C)c3c(=O)[nH]2)cc1	-3.6%	-16.6%	-4.2%	0.4%	-7.4%[59 µM]
O=C(O)CCc1nc(-c2ccccc2)c(-c2ccccc2)o1	31.2%	-18.8%	-2.6%	-4.3%[22.9 µM]	41.6%[12.7 µM]
COc1ccc(/C=C2\NC(=S)N(CC3CCCO3)C2=O)c(OC)c1C (stereo unspecified)	-18.2%	0.4%	-1.6%	u	50.1µM*
CCC(C(=O)OCC(=O)Nc1ccc(Cl)c(S(=O)(=O)N(C)C)c1)c1ccccc1 (stereo unspecified)	7.2%	-3.6%	-6.8%	17.9%	u
O=C(O)c1cccc(N/N=C/c2ccc(OC(F)(F)F)cc2)c1	-0.9%	-1.4%	-17.5%	0.0%	14.1µM*
N#CCCN(C(=O)COC(=O)CCc1ccccc1)c1ccccc1	8.5%	-12.0%	-4.1%	0.1%	12.4%
CCCC(=O)Nc1ccc(NC(=S)NC(=O)c2cccs2)cc1	-14.6%	-10.6%	-1.9%	u	31.6µM*
COc1ccc(CNc2oc(/C=C/c3cc(OC)c(OC)c(OC)c3)nc2C#N)cc1	x	-0.2%	31.6µM*	0.0%	u
CCOc1ccc(N=c2cc(-c3ccc(OC)cc3)oc3ccccc23)cc1	-12.7%	-7.5%	-3.0%	-0.1%	25.1µM*
COc1ccc(C(=O)/C=C/Nc2cccc(O)c2)cc1	-10.2%	-0.7%	-2.0%	u	39.8µM*
O=C(O)CSCc1ccc(F)cc1	x	x	x	8.3%	x
COc1ccccc1CN1C(=O)[C@H]2Cc3c([nH]c4ccccc34)C(C)(C)N2C1=O	x	-5.0%	-5.3%	10.1%	x
SMILES	Sfp PPTase inh	VDR inh	Glioma ERSR ind	12-LOX inh	G9a inh
N#CC(=C1CCCC1)c1nc(-c2ccccc2)cs1	-1.4%	2.6%	8.6%	-11.5%	u
Cc1c2oc3c(C)ccc(C(=O)N[C@@H]4C(=O)N[C@H](C(C)C)C(=O)N5CCC[C@H]5C(=O)N(C)CC(=O)N(C)[C@@H](C(C)C)C(=O)O[C@@H]4C)c3nc-2c(C(=O)N[C@@H]2C(=O)N[C@H](C(C)C)C(=O)N3CCC[C@H]3C(=O)N(C)CC(=O)N(C)[C@@H](C(C)C)C(=O)O[C@@H]2C)c(N)c1=O	-5.3%	44.7µM*!	-6.7%	-3.3%[22.9 µM]	11.2µM*
CCN(c1ccccc1C)S(=O)(=O)c1nnc(NC(=O)c2ccccc2C)s1	x	-0.1%	0.7%	0.0%	2.51µM*
CNCc1ccccc1Sc1ccc(O)c(O)c1	u	u	-13.9%	3.4%	12.6µM*
CC[C@H]1C=C[C@@H](C(C(=O)OC)C(=O)OC)CN1C(C)=O	x	79.4µM*	-0.5%	0.2%	x
O=C(COc1ccc(F)cc1)N1CCC(Oc2ncccc2C(=O)N2CCCCC2)C1 (stereo unspecified)	x	x	x	13.3%	x
CN1CCN(/N=C/c2c3ccccc3c(Cl)c3ccccc23)CC1	-20.2%	-14.5%	-4.5%	u	35.5µM*
CCCCC(CC(O)COCCC)c1n[nH]c(=S)n1-c1ccccc1 (stereo unspecified)	u	25.6%	-2.4%	-29.4%	14.8%[0.501 µM]
COC(=O)Nc1sc2c(c1C(N)=O)CCCCCC2	-83.8%	u	1.4%	-19.8%	3.55µM*
Cc1ccc(-n2ncc3c2ncn2nc(-c4cccs4)nc32)c(C)c1	x	x	x	2.3%	x
Cc1ccc(S(=O)(=O)Nc2ccccc2C(=O)OC(C)C(=O)Nc2ccc3ccccc3c2)cc1[N+](=O)[O-] (stereo unspecified)	2.0%	-20.1%	-2.4%	-10.3%	50.1µM*
CCc1ccc(NS(=O)(=O)c2ccc3c(c2)C(C)(C)C(=O)N3)cc1	x	x	x	-12.9%	x
Cc1nn(-c2ccccc2)c(Cl)c1/C=N/NC(=O)OC(C)(C)C	28.0%	-9.6%	1.9%	11.9%	15.2%
COCCCNCCOCCSc1ccc(Cl)cc1	50.1µM*	-4.3%	-8.1%	-27.7%	u
Oc1ccc2ccccc2c1C=Nc1cc(C(F)(F)F)ccc1N1CCCC1	-9.3%	12.6%	-9.5%	u	7.08µM*
O=C(O)c1cc(Br)ccn1	35.5µM*	-8.7%	-5.0%	-7.2%	15.8µM*
CC1CCN(C(=O)c2ccccc2OCC2CCCN(Cc3cccnc3)C2)CC1 (stereo unspecified)	x	x	x	57.7%	x
CCS(=O)(=O)CCSc1nc2ccccc2o1	14.1%	7.2%	-2.5%	11.9%	1.4%[59 µM]
COc1ccc(NCc2ccc([N+](=O)[O-])s2)c(OC)c1	-25.5%	2.3%	1.4%	u	10µM*
O=C(Nc1ccc2nn(-c3ccccc3)nc2c1)c1ccc(-c2cccc(Cl)c2)o1	x	-15.1%	-2.2%	-18.2%	14.1µM*
Cc1c(C(=O)NCc2ccccc2Cl)sc2nc3n(c(=O)c12)CCC3	x	-3.8%	0.7%	3.4%	-29.0%[59 µM]
COc1cccc(C(=O)/C(C#N)=N/Nc2cccc(-c3ccnc(C)n3)c2)c1	-7.7%	-14.7%	-3.4%	0.0%	50.1µM*
O=C(O)c1cccc(NC(=O)c2ccccc2NC(=O)c2ccco2)c1	7.7%	-22.3%	2.1%	16.2%	x
CCC1CCCCN1S(=O)(=O)c1ccc(C(=O)N(CCCN(C)C)c2nc3cc4c(cc3s2)OCO4)cc1 (stereo unspecified)	-12.3%	-1.1%	-10.4%	u	56.2µM*
COc1ccc2oc(C(=O)NC3=NCCS3)c(C)c2c1	x	x	x	-6.2%	x
O=C(O)CN(/C=C/C(=O)C(F)(F)F)CC(=O)O	x	x	x	-8.9%	x
COc1ccccc1CNC(=O)CC(C)n1ccc(C)n1 (stereo unspecified)	x	x	x	10.8%	x
CCC(=O)Nc1nnc(S(=O)(=O)N(C)Cc2ccco2)s1	6.2%	u	-6.0%	-2.6%	14.0%
CCCCOc1cccc(C(=O)NC(=S)Nc2cccc(C(F)(F)F)c2)c1	-27.1%	9.4%	-4.2%	31.6µM*	-2.7%[59 µM]
CCOC(=O)c1c(CN2CCCCC2)n(C)c2cc(Br)c(O)c(CN(C)C)c12	-11.7%	-7.0%	-3.2%	x	35.5µM*

Source: PubChem BioAssay (National Center for Advancing Translational Sciences (NCATS))
